In publication PMC13494018:
Values without a mark were called inactive. How the calls were made is not given here.

target: CD276, Q5ZPR3
Sequence (Q5ZPR3 whole entry): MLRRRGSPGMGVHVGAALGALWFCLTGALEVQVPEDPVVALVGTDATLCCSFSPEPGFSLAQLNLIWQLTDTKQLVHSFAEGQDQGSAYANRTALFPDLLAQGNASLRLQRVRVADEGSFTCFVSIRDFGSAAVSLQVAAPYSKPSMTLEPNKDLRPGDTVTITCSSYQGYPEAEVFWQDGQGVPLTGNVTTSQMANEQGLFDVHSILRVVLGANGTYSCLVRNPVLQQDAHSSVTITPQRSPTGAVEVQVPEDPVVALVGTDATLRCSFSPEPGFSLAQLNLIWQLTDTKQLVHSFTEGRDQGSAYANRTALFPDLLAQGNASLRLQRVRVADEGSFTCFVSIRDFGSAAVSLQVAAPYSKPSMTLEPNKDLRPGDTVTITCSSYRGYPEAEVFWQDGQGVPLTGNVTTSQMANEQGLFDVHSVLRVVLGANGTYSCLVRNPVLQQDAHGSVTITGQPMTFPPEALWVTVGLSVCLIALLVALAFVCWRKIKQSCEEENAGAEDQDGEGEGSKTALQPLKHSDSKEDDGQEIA

Row | Binder | binding in a display sort
1 | design_611_394c5ea9-a0d3-47c4-9d48-89ba6a28fdd0_1531_dldesign_0_cycle1_af2pred (protein) AQAQVEAMARNAAAGMRALARADGHPDVGEEMAALVLADPVEGARRAVELARERLSPEVAAAVAEIARIQIETA | not found
2 | design_611_394c5ea9-a0d3-47c4-9d48-89ba6a28fdd0_1623_dldesign_0_cycle1_af2pred (protein) SAEVLAAAEKLVEIGELARKAAEAFPELAEKAAEAANLAALGLAKLASGATAAEGKKAMEKAEELAKELKKAL | not found
3 | design_611_394c5ea9-a0d3-47c4-9d48-89ba6a28fdd0_1679_dldesign_0_cycle1_af2pred (protein) GEELEKAKEEAEKLTDLAKALAAQGTPLGKAAANAMSDSAVKIVLDTAKKLGKEEEGKKYADEIKAATAAALAA | not found
4 | design_611_394c5ea9-a0d3-47c4-9d48-89ba6a28fdd0_1682_dldesign_0_cycle1_af2pred (protein) SAALEELREKGKAEANALISASMKAAAAGLAGDAATAAAAAATIEANAKEAKEKAKEYPEAKEYYEKAAKVNTQLAEGAKLL | not found
5 | design_611_394c5ea9-a0d3-47c4-9d48-89ba6a28fdd0_1683_dldesign_0_cycle1_af2pred (protein) DEAEELVRLVEEARALAIDPATRGQGVTLFLLVGIRSGPAVRAAAVEAARAAREAAALPPEERARRLEELAARVIAAIRAEA | not found
6 | design_611_394c5ea9-a0d3-47c4-9d48-89ba6a28fdd0_1764_dldesign_0_cycle1_af2pred (protein) MLAEEARKYAEKGAEGEDSEEWFAKAAELYAQALLTSEEEARATFEALREVAERYPEKAEKVYAAISRGVQLAAQQAL | not found
7 | design_611_394c5ea9-a0d3-47c4-9d48-89ba6a28fdd0_1787_dldesign_0_cycle1_af2pred (protein) AAAAIAAATTGMNIAKKNANTLLAQAEATGNAGLADAAKVAADIVKANAKAAAKLADADTGAALVKDAEDFAKATNAKIAAVKAKA | not found
8 | design_611_394c5ea9-a0d3-47c4-9d48-89ba6a28fdd0_1995_dldesign_0_cycle1_af2pred (protein) AELAKQIAKKVMETAIKIAEEETPEAGIEAGKRAAMTAVALGDLETAEETIERVVEIARKKDPEAAERAREELEAAYARALAAVAAS | not found
9 | design_611_394c5ea9-a0d3-47c4-9d48-89ba6a28fdd0_2003_dldesign_0_cycle1_af2pred (protein) GELKEQTAQLLETAIQAAKLSAKQAQAAIKAATIAGSQSPETKEISEEYGKKAIEAAKKSAEEAQKVIKEWLKLVKE | not found
10 | design_611_394c5ea9-a0d3-47c4-9d48-89ba6a28fdd0_2077_dldesign_0_cycle1_af2pred (protein) ASEELLKEAVTLNMRLAVEFPEVAKYARAAAHYLMAGDAEKAVESAEKMLEEAKKAGPEAAALAEKALKATKAAAADQAAER | not found
11 | design_611_394c5ea9-a0d3-47c4-9d48-89ba6a28fdd0_2091_dldesign_0_cycle1_af2pred (protein) RAALEEALAKARELAEKVGEEDPEVAKEVLELIDKAAATSPATGLYYLLQALELMSRYAKESGSEVAREAAEALRAAVAIWSRLAIA | not found
12 | design_611_394c5ea9-a0d3-47c4-9d48-89ba6a28fdd0_2213_dldesign_0_cycle1_af2pred (protein) GQELLAQAQKELKEGKALMKEGKYKEALAKFTQAANLAAKAAAAYADQPIAKQANAVLAEAVENMAKAQALID | not found
13 | design_611_394c5ea9-a0d3-47c4-9d48-89ba6a28fdd0_2254_dldesign_0_cycle1_af2pred (protein) GKEEAQKLVEEAREAAKKAKEYTAKALAEDLEAEGAKSWAALNEALAKASQAAQLDPELGSAAIAEVVETAKEIKEKLDAAKAA | not found
14 | design_611_394c5ea9-a0d3-47c4-9d48-89ba6a28fdd0_2334_dldesign_0_cycle1_af2pred (protein) MTPAEAQLQAGEVFLRAAEQALKAGNYESAIKLAELAIEAAKQAKKLAKAAGDEATAKKAEEVEKKAKEVLKKAKE | not found
15 | design_611_394c5ea9-a0d3-47c4-9d48-89ba6a28fdd0_2343_dldesign_0_cycle1_af2pred (protein) AQALADQQLIATVKAALKNAEELYKKDKKAGAKAFAAAAEVAKLAIEGSSAAAKPELKALEKKAKENEKKAKEDA | not found
16 | design_611_394c5ea9-a0d3-47c4-9d48-89ba6a28fdd0_2413_dldesign_0_cycle1_af2pred (protein) TAEQVEKLKERAIERLKKAAELDKEAAEELLKLYEEMKKVSENLGEAALLAAKAAAIAKNPEARALASQALADLSQAAILAAA | not found
17 | design_611_394c5ea9-a0d3-47c4-9d48-89ba6a28fdd0_2429_dldesign_0_cycle1_af2pred (protein) GPERAELLRNAARQAEEAIRKGDESPDGVLYYTAAALIVANAIGDPELRAKAQAAAALSPEEARKVAEELRELALERARELA | not found
18 | design_612_bdadb936-3f14-48ad-830f-718e38d81c30_35_dldesign_0_cycle1_af2pred (protein) SEAEKEAAKAEVRALGAQALDVALRAAARQGAPVAELAAVVQQISQLVDQGIALVEKGDLEAGLALAQQALQLAQQFAA | not found
19 | design_612_bdadb936-3f14-48ad-830f-718e38d81c30_88_dldesign_0_cycle1_af2pred (protein) AAAAAAGEAALARLETEGAAAAAAAAADPAAAGEEIERVLALQAEVARAHPSVAAEAAAIARRYNAAIARAVVAA | not found
